Experimental data published in PubChem BioAssay (EPA / NIEHS).
Values joined by “and” are separate entries in the source; they are usually repeats but may differ in a detail not shown here. Equal values may be shown once. Records with an inconclusive call do not appear. Where a structure was tested more than once in an assay, its records may differ in their call. Active and inactive are the calls of the source. How the source made its calls: active means hit-call score of the fitted dose curve at least 0.9, where 1 is the maximum; inconclusive means response in the unintended direction; inactive means score below 0.9.

Assays:
[1] = ATG_XTT_Cytotoxicity: Cytotoxicity Assessment in the Attagene TRANS-FACTORIAL HepG2 Assay (AID 2283584);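 on AC50: XTT signal for cell number as viability in transfected HepG2 cells; cells exposed to compound for 24 h before reading; active means loss of viability signal versus DMSO baseline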
Summary of the method: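 HepG2 cells transiently transfected with GAL4-UAS multiple reporter units, dosed 24 h; cytotoxicity read by XTT as loss of signal versus DMSO baseline.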

[2] = TOX21_p53_BLA_p2_viability: Viability Assessment in the Tox21 HCT-116 p53 Agonism Beta-lactamase Assay, Phase 2 (AID 2283591);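 further: compound exposure lasted 16 h at 37 °C; actives lower the ATP signal meaning cytotoxicity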
Summary of the method: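 HCT116 p53-bla cells, 4000/well, dosed after 5 h plating (217-fold dilution of DMSO stocks) and incubated 16 h at 37C. Viability taken as cellular ATP by CellTiter-Glo luminescence after 30 min RT; signal loss marks cytotoxicity.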

[3] = molecular target: Cellular tumor antigen p53 (Homo sapiens) (UniProt P04637); assay: TOX21_p53_BLA_p2_ratio: Tox21 HCT-116 p53 Agonism Beta-lactamase Assay, Ratio, Phase 2 (AID 2283592)
Summary of the method: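 HCT-116 cells with p53-responsive beta-lactamase reporter, 4000 cells/well, preincubated 5 h, then compound in DMSO (217-fold dilution) for 16 h at 37C. CCF4-AM substrate 2 h at room temperature; 460/530 nm emission ratio fitted upward versus DMSO.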

[4] = TOX21_p53_BLA_p3_viability: Viability Assessment in the Tox21 HCT-116 p53 Agonism Beta-lactamase Assay, Phase 3 (AID 2283593);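 further: cells exposed to compound for 16 h before reading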
Summary of the method: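 HCT116 cells, 4000/well, dosed 5 h after plating by pin transfer (217-fold dilution from DMSO stock) and incubated 16 h at 37C, 5% CO2. Viability read as ATP luminescence with CellTiter-Glo after 30 min at room temperature.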

[5] = molecular target: Cellular tumor antigen p53 (Homo sapiens) (UniProt P04637); assay: TOX21_p53_BLA_p3_ratio: Tox21 HCT-116 p53 Agonism Beta-lactamase Assay, Ratio, Phase 3 (AID 2283596)
Summary of the method: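 HCT116 p53-bla cells (4000/well) given compound in DMSO (217-fold dilution) after 5 h, incubated 16 h at 37C. CCF4-AM substrate 2 h at room temperature; 460/530 nm emission ratio, gain fitted against DMSO.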

[6] = TOX21_p53_BLA_p4_viability: Viability Assessment in the Tox21 HCT-116 p53 Agonism Beta-lactamase Assay, Phase 4 (AID 2283597);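 further: hits lower the luminescence signal meaning cytotoxicity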
Summary of the method: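 HCT-116 p53-bla cells, 4000/well, dosed after 5 h attachment and incubated 16 h at 37 °C, 5% CO2. Viability from CellTiter-Glo ATP luminescence after 30 min at room temperature, taken after the beta-lactamase read; loss of signal indicates cytotoxicity.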

[7] = TOX21_p53_BLA_p5_viability: Viability Assessment in the Tox21 HCT-116 p53 Agonism Beta-lactamase Assay, Phase 5 (AID 2283600)
Summary of the method: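 HCT-116 p53 beta-lactamase reporter cells, 4000/well, were exposed to compound (pin transfer, 217-fold dilution) for 16 hours at 37C. Cellular ATP was read by CellTiter-Glo luminescence after 30 min at room temperature.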

[8] = molecular target: Cellular tumor antigen p53 (Homo sapiens) (UniProt P04637); assay: TOX21_p53_BLA_p4_ratio: Tox21 HCT-116 p53 Agonism Beta-lactamase Assay, Ratio, Phase 4 (AID 2283601)
Summary of the method: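 HCT-116 p53 beta-lactamase reporter cells (4000/well) preincubated 5 h, then compound (217-fold dilution of DMSO stock) for 16 h at 37C. CCF4-AM substrate added 2 h at room temperature; 460/530 nm emission ratio fitted upward versus DMSO.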

[9] = molecular target: Cellular tumor antigen p53 (Homo sapiens) (UniProt P04637); assay: TOX21_p53_BLA_p5_ratio: Tox21 HCT-116 p53 Agonism Beta-lactamase Assay, Ratio, Phase 5 (AID 2283599)
Summary of the method: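 HCT-116 p53-bla cells (4000/well) plated 5 h, dosed with compound (217-fold DMSO dilution) for 16 h at 37 C; CCF4-AM substrate 2 h at room temperature. Activity is the 460/530 nm emission ratio (405 nm excitation), fitted in gain-of-signal direction versus DMSO.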

Measured: AC50

Sequence of Cellular tumor antigen p53 (Homo sapiens) (P04637 whole entry, looked up): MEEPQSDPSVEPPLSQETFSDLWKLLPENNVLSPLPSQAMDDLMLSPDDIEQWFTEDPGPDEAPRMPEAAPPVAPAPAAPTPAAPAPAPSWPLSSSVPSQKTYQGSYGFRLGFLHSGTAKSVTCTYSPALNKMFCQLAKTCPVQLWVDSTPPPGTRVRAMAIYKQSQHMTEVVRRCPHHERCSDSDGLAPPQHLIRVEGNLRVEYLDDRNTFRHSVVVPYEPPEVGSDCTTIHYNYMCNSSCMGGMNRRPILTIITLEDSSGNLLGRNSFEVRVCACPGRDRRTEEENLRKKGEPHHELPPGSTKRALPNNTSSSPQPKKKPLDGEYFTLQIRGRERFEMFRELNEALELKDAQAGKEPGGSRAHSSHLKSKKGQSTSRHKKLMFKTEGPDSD

OCC#CCO
inactive: [1] | [2] | [3] | [4] | [5] | [6] | [7] | [8]

CCOC(=O)c1ccc(N)cc1
inactive: [1] | [2] | [4] | [5] | [9] | [8]

C=C(C)CNCC
inactive: [1] | [2] | [5] | [6] | [9] | [8]

Nc1c(Cl)cc(Cl)cc1[N+](=O)[O-]
inactive: [1] | [2] | [3] | [6] | [7] | [8]

CC=CC=CCOC(=O)C(C)C
inactive: [1] | [2] | [4] | [5] | [6]

C/C=C(\C)C(=O)OCCc1ccccc1
inactive: [1] | [2] | [5] | [6]

CC(C)CCOC(=O)c1ccccc1
inactive: [1] | [2] | [3] | [9] | [7] | [8]

CC(=O)c1c(C)c([N+](=O)[O-])c(C(C)(C)C)c([N+](=O)[O-])c1C
inactive: [1] | [2] | [4] | [6] | [9] | [7] | [8]

Cc1c(C2(c3cc(Br)c(O)c(Br)c3C)OS(=O)(=O)c3ccccc32)cc(Br)c(O)c1Br
active: [4] 37.1 µM | [6] 28.4 µM
inactive: [1] | [2] | [5] | [7] | [8]

CCCC1O[C@@H]2C[C@H]3[C@@H]4CCC5=CC(=O)C=C[C@]5(C)[C@H]4[C@@H](O)C[C@]3(C)[C@]2(C(=O)CO)O1 (stereo partly drawn)
inactive: [1] | [2] | [4] | [5] | [6] | [9] | [7] | [8]

CCCCCCCCCCCCCC(=O)OCC(O)CO (stereo not drawn)
inactive: [1] | [2] | [3] | [9] | [7]

Cc1ccc2c(c1)C(=O)OC2=O
inactive: [1] | [2] | [4] | [6] | [9] | [7] | [8]

O=C(CS)OCCOC(=O)CS
inactive: [1] | [2] | [6]
active: [3] 42.9 µM | [5] 39.3 µM | [8] 53.3 µM

NC(=S)NNC(N)=S
inactive: [1] | [2] | [4] | [5] | [6] | [7] | [8]

O=CN1CCOCC1
inactive: [1] | [2] | [3] | [9] | [8]

Cc1ccc(-c2ccccc2)cc1
inactive: [1] | [2] | [4] | [5] | [9] | [7]

CCCOCCO
inactive: [1] | [2] | [3] | [6] | [7]

CCCCCCCCCCCC(=O)OC[C@@H](O)[C@H]1OC[C@H](O)[C@H]1O
inactive: [1] | [2] | [4] | [7] | [8]

Cc1cccc(Nc2ccccc2)c1
inactive: [1] | [2] | [3] | [5] | [6] | [9] | [8]

c1ccc(CCc2ccccc2)cc1
inactive: [1] | [2] | [3] | [9] | [7] | [8]

CCCCC(CC)COC(=O)c1ccc(O)cc1 (stereo not drawn)
active: [1] 100 µM and 121 µM | [2] 41.9 µM and 67.8 µM | [4] 84.1 µM | [5] 72.6 µM and 85.1 µM | [6] 72.2 µM and 45.9 µM | [9] 69.4 µM and 62.4 µM | [7] 56.6 µM and 66.6 µM | [8] 86 µM and 72.3 µM
inactive: [4]

CCOC(=O)[C@@H](C)Oc1ccc(Oc2nc3ccc(Cl)cc3o2)cc1
inactive: [1] | [2] | [3] | [5] | [9]

O=c1[nH]c(=O)c2cn[nH]c2[nH]1
inactive: [1] | [2] | [3] | [5] | [7] | [8]

O=C(O)c1ccc(O)cc1
inactive: [1] | [2] | [5] | [6] | [9] | [8]

CCCC(=O)OC(C)(C)Cc1ccccc1
inactive: [1] | [2] | [3] | [5] | [6] | [9] | [7] | [8]

C#CC(C)N(C)C(=O)Nc1ccc(Cl)cc1 (stereo not drawn)
inactive: [1] | [2] | [3] | [5] | [6] | [7] | [8]

C[C@H](CCC(=O)NCC(=O)O)[C@H]1CC[C@H]2[C@@H]3[C@H](O)C[C@@H]4C[C@H](O)CC[C@]4(C)[C@H]3C[C@H](O)[C@]12C
inactive: [1] | [2] | [5] | [6] | [9] | [7] | [8]

CCO/C=C1\N=C(c2ccccc2)OC1=O
inactive: [1] | [2] | [5] | [6] | [9] | [8]

O=C(O)CCCCCCCCC(=O)O
inactive: [1] | [2] | [5] | [6] | [9] | [7] | [8]

O=C1NC2NC(=O)NC2N1 (stereo not drawn)
inactive: [1] | [2] | [3] | [5] | [6] | [9] | [7] | [8]

COC(C)(C)CC(C)=O
inactive: [1] | [2] | [4] | [5] | [9]

C=CC(=O)OCCCC
inactive: [1] | [2] | [3] | [5] | [6] | [9] | [7] | [8]

CC(=O)Nc1ccc(C(=O)CCl)cc1
active: [5] 29.9 µM | [8] 79.4 µM
inactive: [1] | [2] | [4] | [5] | [7] | [8]

CC(C)(C)c1ccc(C(=O)O)cc1
inactive: [1] | [2] | [3] | [5] | [9] | [7] | [8]

CC(C)NCC(O)COc1ccc(CC(N)=O)cc1 (stereo not drawn)
inactive: [1] | [2] | [3] | [7]

CC(=O)CC(=O)Nc1ccc(C)cc1C
inactive: [1] | [2] | [5] | [6] | [7]

CC1(C)O[C@@H]2[C@@H](CO[C@@]3(COS(N)(=O)=O)OC(C)(C)O[C@@H]23)O1
inactive: [1] | [2] | [4] | [5] | [6] | [7] | [8]

CN1C(=O)c2ccccc2C1=O
inactive: [1] | [2] | [5] | [6] | [7] | [8]

N#Cc1cscn1
inactive: [1] | [3] | [4] | [5] | [6] | [7] | [8]

O=C(Nc1ccc2c(O)c(N=Nc3ccc(N=Nc4ccc(S(=O)(=O)O)cc4)cc3)c(S(=O)(=O)O)cc2c1)c1ccccc1
inactive: [1] | [2] | [6] | [8]

Cc1c(Cl)cccc1[N+](=O)[O-]
inactive: [1] | [3] | [5] | [9] | [7]

C[Si]1(C)O[Si](C)(C)O[Si](C)(C)O1
inactive: [1] | [2] | [5] | [8]

Cc1ccc(OC(=O)c2ccccc2O)cc1
inactive: [1] | [3] | [4] | [5] | [9] | [7]

Cc1cc(=O)oc2cc(N(C)C)ccc12
active: [3] 51.5 µM | [5] 50.6 µM | [9] 47.9 µM | [8] 53.6 µM
inactive: [1] | [6]

CCCCCC(C)=O
inactive: [1] | [3] | [5] | [6] | [9] | [8]

CC(C)OCCO
inactive: [1] | [3] | [4] | [5] | [6] | [7]

O=C1OC[C@H](Cc2cccc(O)c2)[C@H]1Cc1cccc(O)c1
inactive: [1] | [2] | [7] | [8]

CCCCCCCCCCCCN1CCCCCC1=O
active: [1] 29.9 µM
inactive: [3] | [4] | [5] | [9] | [8]

CN(C)C(=O)Nc1ccc(Oc2ccc(Cl)cc2)cc1
inactive: [1] | [3] | [4] | [5] | [6] | [9] | [7] | [8]

C1CCOC1
inactive: [1] | [2] | [5] | [8]

C=C[Si]1(C)O[Si](C)(C=C)O[Si](C)(C=C)O[Si](C)(C=C)O1 (stereo not drawn)
inactive: [1] | [3] | [4] | [5] | [7] | [8]
